PubChem BioAssay (NCATS)
Records with an inconclusive call do not appear. The source made the active and inactive calls. The call rests on the fitted dose curve; in most records, active means well fitted curve in the direction sought with a large enough effect; inconclusive means small, poorly fitted or top-dose-only effect, or another doubt; inactive means no such curve, though single readings can be large; an effect the other way counts as inactive or inconclusive.

What was measured:
[1] = Quantitative High-Throughput drug screen in 47 multiple myeloma cell lines against the NCATS MIPE library collection: AMO1_DSMZ cell viability assay (AID 1918927; further: nearly all actives have a fitted effect of over 30% in size)
Outline: (§1)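 Approved and investigational drugs from MIPE 4.0 were added by pin tool to 500 cells per well. After 48 hours at 37C, ATP-based CellTiter-Glo luminescence indicated remaining viability.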

[2] = Quantitative High-Throughput drug screen in 47 multiple myeloma cell lines against the NCATS MIPE library collection: ARD_JJKsccE7 cell viability assay (AID 1918929)
Outline: as §1

[3] = Quantitative High-Throughput drug screen in 47 multiple myeloma cell lines against the NCATS MIPE library collection: JIM3_ECACC cell viability assay (AID 1918963; further: nearly all actives have a fitted effect of over 35% in size)
Outline: (§2)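 Luminescent ATP measurement with CellTiter-Glo gives viability, scaled between DMSO-only wells (100%) and media-only wells (0%). Cells, 500 per well, faced library compounds for 48 hours at 37C.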

[4] = Quantitative High-Throughput drug screen in 47 multiple myeloma cell lines against the NCATS MIPE library collection: INA6_PLB cell viability assay (AID 1918965; further: nearly all actives have a fitted effect of over 55% in size)
Outline: (§3)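 Steps: seed 500 cells per well; pin-transfer MIPE 4.0 library; incubate 48 h at 37C, 5% CO2, humidified; add CellTiter-Glo, 5 min room temperature; read luminescence.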

[5] = Quantitative High-Throughput drug screen in 47 multiple myeloma cell lines against the NCATS MIPE library collection: H1112_PLB cell viability assay (AID 1918967; further: nearly all actives have a fitted effect of over 30% in size)
Outline: as §1

[6] = Quantitative High-Throughput drug screen in 47 multiple myeloma cell lines against the NCATS MIPE library collection: Karpas25_ECACC cell viability assay (AID 1918968; further: nearly all actives have a fitted effect of over 35% in size)
Outline: as §1

[7] = Quantitative High-Throughput drug screen in 47 multiple myeloma cell lines against the NCATS MIPE library collection: KMS27_JCRB cell viability assay (AID 1918970); further: nearly all actives have a fitted effect of over 30% in size
Outline: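 ATP-based viability (CellTiter-Glo luminescence) is measured in cells treated 48 h with approved and investigational drugs at 37 °C. Controls are DMSO-only wells for full viability and media-only wells for none.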

[8] = Quantitative High-Throughput drug screen in 47 multiple myeloma cell lines against the NCATS MIPE library collection: KMS12PE_JCRB cell viability assay (AID 1918972); further: nearly all actives have a fitted effect of over 30% in size
Outline: as §3

[9] = Quantitative High-Throughput drug screen in 47 multiple myeloma cell lines against the NCATS MIPE library collection: Karpas620_DSMZ cell viability assay (AID 1918959); further: nearly all actives have a fitted effect of over 30% in size
Outline: as §2

[10] = Quantitative High-Throughput drug screen in 47 multiple myeloma cell lines against the NCATS MIPE library collection: JIM1_ECACC cell viability assay (AID 1918964)
Outline: as §1

[11] = Quantitative High-Throughput drug screen in 47 multiple myeloma cell lines against the NCATS MIPE library collection: KMS20_JCRB cell viability assay (AID 1918973); further: nearly all actives have a fitted effect of over 45% in size
Outline: as §1

[12] = Quantitative High-Throughput drug screen in 47 multiple myeloma cell lines against the NCATS MIPE library collection: Karpas417_ECACC cell viability assay (AID 1918961); details: Karpas417 myeloma viability, CellTiter-Glo ATP luminescence, 48 h; viability (% of DMSO): at 45.8 µM (top of the series) unless noted
Outline: as §3

[13] = Quantitative High-Throughput drug screen in 47 multiple myeloma cell lines against the NCATS MIPE library collection: KHM11_PLB cell viability assay (AID 1918962); further: nearly all actives have a fitted effect of over 35% in size
Outline: as §2

[14] = Quantitative High-Throughput drug screen in 47 multiple myeloma cell lines against the NCATS MIPE library collection: KMS12BM_JCRB cell viability assay (AID 1918971); further: nearly all actives have a fitted effect of over 35% in size
Outline: (§4)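 Inhibition of cell viability is measured here. Each line was plated at 500 cells per well, treated with MIPE 4.0 drugs, kept 48 hours at 37C, then assayed for ATP content by CellTiter-Glo luminescence.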

[15] = Quantitative High-Throughput drug screen in 47 multiple myeloma cell lines against the NCATS MIPE library collection: KMM1_JCRB cell viability assay (AID 1918960); further: nearly all actives have a fitted effect of over 30% in size;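 on viability (% of DMSO): 100% = DMSO-treated cells and 0% = medium-only wells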
Outline: (§5)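 Here, 48 h treatment with MIPE 4.0 agents at 37 °C preceded an ATP luminescence read. Plating density was 500 cells per well.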

[16] = Quantitative High-Throughput drug screen in 47 multiple myeloma cell lines against the NCATS MIPE library collection: KMS21BM_JCRB cell viability assay (AID 1918974); details: ATP luminescence, 48 h; viability: at 45.8 µM (top of the series) unless noted
Outline: as §1

[17] = Quantitative High-Throughput drug screen in 47 multiple myeloma cell lines against the NCATS MIPE library collection: KMS26_JCRB cell viability assay (AID 1918975); further: nearly all actives have a fitted effect of over 45% in size
Outline: as §4

[18] = Quantitative High-Throughput drug screen in 47 multiple myeloma cell lines against the NCATS MIPE library collection: ARP1_JJKsccF8 cell viability assay (AID 1918928; further: nearly all actives have a fitted effect of over 40% in size)
Outline: as §5

[19] = Quantitative High-Throughput drug screen in 47 multiple myeloma cell lines against the NCATS MIPE library collection: JJN3_DSMZ cell viability assay (AID 1918966; further: nearly all actives have a fitted effect of over 50% in size)
Outline: as §1
Potency means the concentration at half of the fitted maximal effect.

C[C@@H]1CN(Cc2ccc(F)cc2)[C@@H](C)CN1C(=O)c1cc2c(C(=O)C(=O)N(C)C)cn(C)c2cc1Cl
active: Potency [1] 29.6 µM | Potency [2] 9.35 µM | Potency [3] 13.2 µM | Potency [4] 20.9 µM | Potency [5] 13.2 µM | Potency [6] 9.35 µM | Potency [7] 14.8 µM | Potency [8] 20.9 µM

OCCC#Cc1nc(-c2ccc(F)cc2)c(-c2ccncc2)n1CCCc1ccccc1
active: Potency [1] 23.5 µM | Potency [2] 16.6 µM | Potency [9] 20.9 µM | Potency [3] 23.5 µM | Potency [10] 13.2 µM | Potency [4] 26.4 µM | Potency [5] 5.9 µM | Potency [6] 16.6 µM | Potency [7] 23.5 µM | Potency [8] 18.7 µM | Potency [11] 16.6 µM

COc1ccc(-c2c(-c3ccc(O)cc3O)n[nH]c2C)cc1
active: Potency [1] 42.9 µM | Potency [9] 42.9 µM | viability (% of DMSO) [12] 34.5% [at 92.2 µM] | Potency [4] 38.2 µM | Potency [6] 27 µM | Potency [14] 27 µM
inactive: Potency [13]

CC(C[N+](C)(C)C)OC(N)=O (centres undefined)
inactive: Potency [1] | Potency [2] | Potency [9] | Potency [15] | Potency [13] | Potency [10] | Potency [4] | Potency [5] | Potency [8]
active: Potency [3] 0.0083 µM

O=C(NOC[C@H](O)CO)c1ccc(F)c(F)c1Nc1ccc(I)cc1F
active: Potency [1] 3.72 µM | Potency [9] 0.0469 µM | Potency [15] 0.0187 µM | Potency [12] 0.0469 µM | Potency [13] 0.0132 µM | Potency [3] 0.166 µM | Potency [10] 1.66 µM | Potency [4] 0.0332 µM | Potency [5] 0.0148 µM | Potency [7] 0.0105 µM | Potency [11] 0.0662 µM | Potency [16] 0.0296 µM

Cc1csc(NC(=O)c2sc3nc4c(c(C(F)(F)F)c3c2N)CCC4)n1
active: Potency [6] 1.48 µM | Potency [14] 16.6 µM
inactive: Potency [1] | Potency [2] | Potency [9] | Potency [15] | Potency [13] | Potency [5] | Potency [7] | Potency [17]

CCOc1ccc(Cc2cc([C@@H]3O[C@H](CO)[C@@H](O)[C@H](O)[C@@H]3O)ccc2Cl)cc1
inactive: Potency [18] | Potency [4] | Potency [19] | Potency [14]
active: Potency [1] 14.8 µM | Potency [6] 18.7 µM | Potency [7] 16.6 µM | Potency [8] 26.4 µM

COc1cccc2cc(-c3nc(C4CCC(C(=O)O)CC4)n4ncnc(N)c34)[nH]c12 (centres undefined)
active: Potency [1] 0.372 µM | Potency [18] 0.662 µM | Potency [9] 0.59 µM | Potency [4] 1.48 µM | Potency [19] 1.05 µM | Potency [5] 5.9 µM | Potency [6] 0.662 µM | Potency [14] 0.0743 µM | Potency [8] 0.166 µM | Potency [16] 0.469 µM | Potency [17] 0.662 µM

Cc1cnc(Nc2ccc(OCCN3CCCC3)cc2)nc1Nc1cccc(S(=O)(=O)NC(C)(C)C)c1
inactive: Potency [3] | Potency [5] | Potency [17]
active: Potency [1] 0.418 µM | Potency [9] 1.48 µM | Potency [19] 0.296 µM

CCc1cncnc1N1CCN(Cc2nc3ccc(C(F)(F)F)cc3[nH]2)CC1
inactive: Potency [12] | Potency [10]
active: Potency [1] 6.62 µM | Potency [9] 7.43 µM | Potency [15] 2.64 µM | Potency [3] 20.9 µM | Potency [4] 10.5 µM | Potency [6] 5.26 µM | Potency [7] 7.43 µM | Potency [14] 14.8 µM | Potency [8] 2.09 µM | Potency [17] 4.18 µM

CCC(=O)N[C@H]1CC[C@H](C(=O)N(C)c2ccc(-c3nc4ccccc4o3)cc2)C1
inactive: Potency [14]
active: Potency [1] 11.8 µM | Potency [2] 11.8 µM | Potency [4] 14.8 µM | Potency [5] 11.8 µM | Potency [6] 7.43 µM | Potency [7] 20.9 µM | Potency [8] 4.69 µM | Potency [11] 7.43 µM

OCCn1cc(-c2cnc3nnn(Cc4ccc5ncccc5c4)c3n2)cn1
active: Potency [6] 14.8 µM | Potency [14] 18.7 µM | Potency [8] 20.9 µM
inactive: Potency [1] | Potency [18] | Potency [9] | Potency [3] | Potency [10] | Potency [4] | Potency [5] | Potency [7]

N[C@@H]1CONC1=O
inactive: Potency [1] | Potency [2] | Potency [9] | Potency [15] | Potency [12] | Potency [10] | Potency [4] | Potency [19] | Potency [5] | Potency [6] | Potency [7] | Potency [14] | Potency [8] | Potency [11]
